The list is not random: actives were taken first. Their share in the collection is about 18%.
HepG2 viability: counter-screen for TGF-b inhibitors: cytotoxicity in HepG2 cells; HepG2 CAGA-GFP viability, ATP luminescence, 18 h; Potency, µM (highest dose often 46.1 µM), inactives show at the top dose activity change, negative = cytotoxicity, usual class: cytotoxic; actives 0.76% (n = 410,000); further: potency means the concentration at half of the fitted maximal effect
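CellTiter-Glo luminescence gave cytotoxicity after 18 hours at 37 degrees C. The cells were HepG2 CAGA-GFP in 1% FBS DMEM, stimulated with 500 pg/mL TGF-beta after compound addition. %Activity was normalised to no-cell wells (complete cell-killing) and DMSO (no toxicity), and curves were fitted and classified.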
TGFb inhibitor: inhibitors of TGF-b signaling | HepG2 CAGA-GFP TGF-b/SMAD3 reporter, GFP fluorescence, 18 h; TGF-beta stimulated, 500 pg/mL final | Potency, µM (top dose mostly 46.1 µM), for inactives: at the highest dose activity, negative = inhibition, most hits filed as inhibitors | actives 1.2% (n = 410,000) | AID 588855; further: potency means the concentration at half of the fitted maximal effect; on the % scale 0 is the no-effect control and ±100 the full control effect; nearly all actives have a fitted effect of over 65% in size
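Cell-based qHTS in HEPG2 carrying a CAGA-GFP Smad reporter; compounds added before 500 pg/mL final TGF-beta, 18 h incubation at 37 degrees C, GFP fluorescence quantified per cell by imaging cytometry.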
TDP1 inh: blocks human tyrosyl-DNA phosphodiesterase 1. Q9NUW8. recombinant TDP1, AlphaScreen DNA substrate cleavage. Potency, µM (titrated, usually from 130 µM), inactives show at the top dose activity change, negative = inhibition, actives largely listed as inhibitors. actives 0.28% (n = 350,000). AID 485290; further: potency means the concentration at half of the fitted maximal effect; on the % scale 0 is the no-effect control and ±100 the full control effect; nearly all actives have a fitted effect of over 40% in size
Target sequence (Q9NUW8 whole entry, looked up): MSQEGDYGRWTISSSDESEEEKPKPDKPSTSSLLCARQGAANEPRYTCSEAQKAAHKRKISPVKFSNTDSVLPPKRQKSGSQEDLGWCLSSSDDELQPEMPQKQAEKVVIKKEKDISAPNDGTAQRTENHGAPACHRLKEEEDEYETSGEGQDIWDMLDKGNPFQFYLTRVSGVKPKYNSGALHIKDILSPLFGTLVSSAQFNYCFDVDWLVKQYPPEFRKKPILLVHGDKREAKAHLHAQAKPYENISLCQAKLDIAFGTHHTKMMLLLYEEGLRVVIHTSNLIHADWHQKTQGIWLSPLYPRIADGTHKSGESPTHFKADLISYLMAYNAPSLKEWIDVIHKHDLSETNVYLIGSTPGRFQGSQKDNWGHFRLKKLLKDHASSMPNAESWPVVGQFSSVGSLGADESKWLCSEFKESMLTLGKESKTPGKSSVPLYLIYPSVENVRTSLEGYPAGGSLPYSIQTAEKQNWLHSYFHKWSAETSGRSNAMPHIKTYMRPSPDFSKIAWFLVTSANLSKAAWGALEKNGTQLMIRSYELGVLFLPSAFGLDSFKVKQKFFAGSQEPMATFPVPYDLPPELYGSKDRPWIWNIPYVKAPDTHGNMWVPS
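Steps: enzyme plus compound, 15 min RT; add biotin/phosphotyrosine-FITC oligonucleotide (15 nM final), react 5 min; add donor/acceptor beads (10 ug/ml final), 10 min; read AlphaScreen. Tdp1 at 1 nM final.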
TDP1 cell CPT: DT40-hTDP1 cell growth loss with CPT; actives 12% (n = 420,000); Potency, µM (highest dose often 46.2 µM), inactives show at the highest dose activity change, negative = growth inhibition, most hits filed as inhibitors; chicken DT40 Tdp1-/-;hTDP1 cells + 20 nM CPT, ATP luminescence, 48 h; AID 686979; further: potency means the concentration at half of the fitted maximal effect; on the % scale 0 is the no-effect control and ±100 the full control effect; nearly all actives have a fitted effect of over 55% in size
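Chicken DT40 Tdp1-/- cells complemented with human TDP1, 400 cells/well, exposed to compounds plus 20 nM camptothecin for at least 48 h at 37 C; viability read as ATP content by CellTiter-Glo luminescence.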
TDP1 cell noCPT: qHTS for Inhibitors of human tyrosyl-DNA phosphodiesterase 1 (TDP1): qHTS in cells in absence of CPT; DT40 Tdp1-/- hTDP1 cells, no CPT, ATP luminescence, 48 h; Potency, µM (top dose mostly 46.2 µM), inactives show at the top dose activity change, negative = growth inhibition, most hits filed as inhibitors; actives 15% (n = 420,000); further: potency means the concentration at half of the fitted maximal effect; on the % scale 0 is the no-effect control and ±100 the full control effect; nearly all actives have a fitted effect of over 55% in size
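Cells were dispensed at 400 per well, compounds added by pin tool, plates incubated ≥48 hr at 37 °C, then CellTiter-Glo added for 30 min at room temperature before luminescence reading. Line: DT40 Tdp1-/- complemented with hTDP1; camptothecin omitted.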
IL1B secr inh: inflammasome signaling inhibition, IL-1 beta readout | activity change, % at 57.5 µM | actives 4.7% (n = 360,000) | AID 743279 | THP-1 LPS/ATP IL-1B secretion, AlphaLISA, 16 h; hits give low values; in the data active means activity change below about -50%; inconclusive means mostly about -30% to -49%; further: on the % scale 0 is the no-effect control and ±100 the full control effect
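THP-1 cells pretreated 1 hr with compounds (up to 57.5 uM final), then stimulated with LPS (250 ng/mL final) plus ATP (1.25 mM final); secreted IL-1B measured by AlphaLISA after 16 hr, decreased signal indicating inhibition.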
The depositor's hits bear a star; ? = inconclusive; . = not tested or not shown; [ ] = dose if it differs, or a comment. Unless noted, the call rests on the fitted dose curve; in most records, active means well fitted curve in the direction sought with a large enough effect; inconclusive means small, poorly fitted or top-dose-only effect, or another doubt; inactive means no such curve, though single readings can be large; an effect the other way counts as inactive or inconclusive.

SMILES | HepG2 viability | TGFb inhibitor | TDP1 inh | TDP1 cell CPT | TDP1 cell noCPT | IL1B secr inh
CCOc1ccc(N2CC(C(=O)Nc3nnc(Cc4ccc(OC)cc4)s3)CC2=O)cc1 (configuration not stated) | -8% | -6% | 4% | 0% | -14% | 23
CC1(C)CC(=O)C2=C(C1)OC(N)=C(C#N)C21C(=O)N(Cc2ccccc2Cl)c2ccccc21 (configuration not stated) | 0% | 3% | 2% | ? | 23µM* | 0
Cn1c(=O)n(C)c2cc(N3CCOCC3)c(NS(=O)(=O)c3ccc(C(C)(C)C)cc3)cc21 | -32% | 17% | 0%[12.3 µM] | 7.3µM* | 4.1µM* | .
Cc1ccccc1Sc1ncnc2onc(C)c12 | -2% | ? | -5% | 23µM* | 23µM* | -52*
CC(C)c1ccc(C(=O)OCC(=O)NC2CCCC2)cc1 | -25% | -1% | . | -28% | ? | 0
CN1OC[C@@H]2CN(Cc3ccccc3)[C@H](c3ccc(N4CCCCC4)cc3)C[C@@H]21 | -35% | ? | . | ? | ? | -28
Cc1ccc(S(=O)(=O)CCC(=O)OCn2nnc3ccccc3c2=O)cc1 | 14% | -2% | -3% | ? | ? | 3
O=Cc1cc2c3c(c1)CCCN3CCC2 | -31% | -22% | . | ? | ? | .
CC(=O)Nc1cccc(-c2ccnc3c2CC(C(=O)Nc2cccc(N(C)C)c2)O3)c1 (configuration not stated) | -5% | 18% | . | 13µM* | 10µM* | 0
COC(=O)c1ccc(C2SCC(=O)N2Cc2ccccc2)cc1 (configuration not stated) | 4% | 0% | . | -5% | ? | 28
Cc1onc(-c2ccccc2)c1C(=O)OCC(=O)c1ccccc1 | -3% | 21% | -4% | -1% | ? | 21
Cc1ccc(S(=O)(=O)c2nnn3c2nc(Nc2ccc(C(C)C)cc2)c2sccc23)cc1C | 2% | -16% | 0% | 4.1µM* | 4.6µM* | .
CC1CCc2sc3ncn4nc(C(=O)NCc5ccco5)nc4c3c2C1 (configuration not stated) | -18% | -19% | 0% | ? | ? | 6
Cc1ccc(Cl)cc1N1CCN(C(=O)c2cc(S(=O)(=O)N3CCC(C)CC3)cn2C)CC1 | -19% | 7.1µM* | 5% | 23µM* | 15µM* | .
COc1ccccc1NC(=O)CCN1C(=O)/C(=C/c2cc(OC)c(OC)c(OC)c2)SC1=S | 1% | -1% | . | ? | 15µM* | -2
CCC(=O)CN(Cc1cc(OC)ccc1OC)S(=O)(=O)c1ccccc1Br | -42% | -9% | . | ? | -8% | -3
Cc1noc(C)c1S(=O)(=O)Nc1ccc2c(c1)C(=O)N([C@H](C)CO)C[C@H](C)[C@H](CN(C)S(=O)(=O)c1ccc(Cl)cc1)OCCCC[C@@H](C)O2 | 1% | ? | . | ? | ? | -3
O=C(NCCc1ccccc1)C1CCCN1C(=O)Nc1ccc(Cl)cc1 (configuration not stated) | 2% | -10% | 1% | 16µM* | ? | 12
COc1ccc(CCNC(=O)Cn2c(=O)n(Cc3ccco3)c(=O)c3ccc(Cl)cc32)cc1OC | 3% | -3% | 5% | ? | 23µM* | -3
Cc1ccc(-n2ncc3c(=O)[nH]c(SCC(=O)N4CC(=O)Nc5ccccc54)nc32)cc1 | -1% | 1% | 0% | -10% | -8% | 26
Cc1ccc(S(=O)(=O)N(CC(=O)Nc2ccccc2C(=O)O)c2ccc(Cl)cc2)cc1 | 9% | 6% | 3% | -3% | -6% | 0
CC(=O)Nc1ccc(SCC(CC(C)C)N2CCN(C)CCC2=O)cc1 (configuration not stated) | -23% | -3% | 9% | . | . | .
CCCCCCCCNS(=O)(=O)CCNCc1ccccc1OC | 13µM* | ? | . | ? | 21µM* | -62*

Screening data deposited in PubChem by National Center for Advancing Translational Sciences (NCATS).
